{"source": "PubChem BioAssay (NCATS)", "key": {"[1]": {"experiment": "Confirmatory qHTS to identify inhibitors of SARS-CoV-2 cell entry (AID 1645844); note: nearly all actives have a fitted effect of over 45% in size; note: potency is the fitted concentration of half-maximal effect", "how_it_was_run": "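Luminescence from a luciferase reporter, read 48 hr after pseudotyped-particle addition, gives entry signal, normalised to spike-bearing PP wells and bald PP lacking fusion protein wells. Cells are Expi293F stably expressing human ACE2, compound-pretreated 1 hr.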"}, "[2]": {"experiment": "Cytotoxicity counterscreen for inhibitors of SARS-CoV-2 cell entry (AID 1645845); note: nearly all actives have a fitted effect of over 50% in size", "settings": "outcome: at 57.1 µM (top of the series) unless noted", "how_it_was_run": "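48 h compound treatment (after 1 h preincubation), HEK293-ACE2 cells, 37 C/5% CO2; ATP luminescence endpoint; normalized to cell wells and media blanks.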"}, "[3]": {"experiment": "Primary qHTS to identify inhibitors of SARS-CoV-2 cell entry (AID 1645846); note: nearly all actives have a fitted effect of over 45% in size; note: potency is the fitted concentration of half-maximal effect", "settings": "SARS-CoV-2 pseudovirus cell entry assay, luminescence; activity change, negative = inhibition: at 57.1 µM (top of the series) unless noted", "how_it_was_run": "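Data are normalized to wells receiving SARS-CoV-2-S pseudoparticles and those given bald particles. Entry signal was luciferase luminescence in stable hACE2 Expi293F cells, 48 hr post-infection, after 1 hr compound pretreatment.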"}, "[4]": {"experiment": "VSVG counterscreen qHTS to identify inhibitors of SARS-CoV-2 cell entry (AID 1645847); note: nearly all actives have a fitted effect of over 65% in size; note: potency is the fitted concentration of half-maximal effect; for activity change, negative = inhibition: % is set by controls: 0 for no effect and ±100 for the full control effect", "how_it_was_run": "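Counterscreen using VSV-G (not spike) pseudotyped MLV particles on ACE2-expressing Expi293F cells after 1 h compound preincubation; infection ran 48 h at 37 °C. Data normalized to VSV-G PP and bald-PP wells.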"}, "[5]": {"molecular_target": "Cytochrome P450 2C9 (Homo sapiens) (UniProt P11712)", "sequence (P11712 whole entry, looked up)": "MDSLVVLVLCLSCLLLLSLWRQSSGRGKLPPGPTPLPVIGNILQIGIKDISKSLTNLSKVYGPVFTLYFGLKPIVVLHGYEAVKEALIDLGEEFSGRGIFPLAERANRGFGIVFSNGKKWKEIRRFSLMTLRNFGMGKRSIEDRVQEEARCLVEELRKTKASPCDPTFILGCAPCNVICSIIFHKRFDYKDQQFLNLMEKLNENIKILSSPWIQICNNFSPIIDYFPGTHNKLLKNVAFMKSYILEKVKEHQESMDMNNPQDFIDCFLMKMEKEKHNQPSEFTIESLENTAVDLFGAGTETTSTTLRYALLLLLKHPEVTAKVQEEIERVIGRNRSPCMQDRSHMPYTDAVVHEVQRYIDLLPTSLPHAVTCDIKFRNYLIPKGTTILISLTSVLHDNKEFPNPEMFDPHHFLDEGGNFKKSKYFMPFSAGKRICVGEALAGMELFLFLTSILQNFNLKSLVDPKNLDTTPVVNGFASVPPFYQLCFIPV", "experiment": "Cytochrome P450 family 2 subfamily C member 9 (CYP2C9) small molecule antagonists: luciferase biochemical (cell-free) qHTS assay (AID 1645842; active = well fitted curve in the direction sought with a large enough effect in the repeat runs; an effect the other way counts as inactive or inconclusive; note: nearly all actives have a fitted effect of over 55% in size; note: potency is the fitted concentration of half-maximal effect; for activity change, negative = inhibition: % is set by controls: 0 for no effect and ±100 for the full control effect)", "how_it_was_run": "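Luminescence, after 20 min with luciferin detection reagent, reflected CYP2C9 turnover during a 1 h NADPH-driven reaction at 37C. Enzyme-substrate mix contained 0.4% bovine serum albumin and was preincubated with compound 10 min at room temperature.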"}, "[6]": {"experiment": "Primary qHTS for inhibitors of nuclear receptor binding SET domain protein 2 (NSD2) in an isogenic RCH-ACV NSD2 p.E1099K mutant (9B) (AID 1645876; active = well fitted curve in the direction sought with a large enough effect; an effect the other way counts as inactive or inconclusive; note: % is set by controls: 0 for no effect and ±100 for the full control effect; nearly all actives have a fitted effect of over 70% in size)"}, "[7]": {"experiment": "Primary qHTS for inhibitors of nuclear receptor binding SET domain protein 2 (NSD2) in an RCH-ACV wild type WT cells (2C) (AID 1645877; active = well fitted curve in the direction sought with a large enough effect; an effect the other way counts as inactive or inconclusive; note: % is set by controls: 0 for no effect and ±100 for the full control effect; nearly all actives have a fitted effect of over 70% in size)"}, "[8]": {"molecular_target": "Glutathione peroxidase 1 (Homo sapiens) (UniProt P07203)", "sequence (P07203 whole entry, looked up)": "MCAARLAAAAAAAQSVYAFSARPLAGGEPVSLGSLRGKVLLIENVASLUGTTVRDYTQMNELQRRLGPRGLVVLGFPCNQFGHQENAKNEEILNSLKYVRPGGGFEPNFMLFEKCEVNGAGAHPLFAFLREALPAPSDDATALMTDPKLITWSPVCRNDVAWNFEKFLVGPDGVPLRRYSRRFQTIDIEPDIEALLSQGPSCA", "experiment": "Primary qHTS Assay for Inhibitors of Recombinant Selenoprotein Glutathione Peroxidase 1 (GPX1) (AID 1845191; active = well fitted curve in the direction sought with a large enough effect; an effect the other way counts as inactive or inconclusive; note: nearly all actives have a fitted effect of over 65% in size)", "how_it_was_run": "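10 nM GPX1 + cpd, 30 min RT; start w/ 1 mM GSH, 0.5 mM cumene hydroperoxide, 0.5 mM NADPH, 100 nM GR, 0.01% BSA; buffer 50 mM Tris-HCl pH 7.5, 2 mM EDTA, 150 mM NaCl; Fl 340/450, 0 & 15 min.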"}, "[9]": {"experiment": "qHTS drug screen for cell cycle checkpoint inhibitors in PARPi-resistant BRCA-mutant ovarian cancer cell lines. (AID 1963452)", "settings": "PEO1/OlaR viability, CellTiter-Glo luminescence, 96 h, stronger effect = lower value", "how_it_was_run": "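PEO1, PEO4 and PEO1/OlaR ovarian cancer cells, 600 per well, exposed 96 h at 37C to a dilution series. Viability read by CellTiter-Glo luminescence, normalized to DMSO and empty wells; activity summarized as Z-AUC.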"}, "[10]": {"molecular_target": "Cytochrome P450 2D6 (Homo sapiens) (UniProt P10635)", "sequence (P10635 whole entry, looked up)": "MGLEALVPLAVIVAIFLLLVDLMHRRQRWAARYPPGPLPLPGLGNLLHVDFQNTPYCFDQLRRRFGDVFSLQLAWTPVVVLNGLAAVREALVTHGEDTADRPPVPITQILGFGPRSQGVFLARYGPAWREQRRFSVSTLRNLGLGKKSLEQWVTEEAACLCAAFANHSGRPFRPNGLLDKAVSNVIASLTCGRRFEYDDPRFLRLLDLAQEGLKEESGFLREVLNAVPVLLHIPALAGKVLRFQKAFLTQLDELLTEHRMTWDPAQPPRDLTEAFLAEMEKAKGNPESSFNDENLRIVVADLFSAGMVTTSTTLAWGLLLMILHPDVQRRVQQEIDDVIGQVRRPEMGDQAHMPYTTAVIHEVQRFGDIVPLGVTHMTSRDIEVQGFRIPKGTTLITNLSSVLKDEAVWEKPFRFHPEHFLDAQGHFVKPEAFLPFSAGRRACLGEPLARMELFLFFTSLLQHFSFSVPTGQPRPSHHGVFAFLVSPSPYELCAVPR", "experiment": "Cytochrome P450 family 2 subfamily D member 6 (CYP2D6) small molecule antagonists: luciferase biochemical (cell-free) qHTS assay (AID 1645840; active = well fitted curve in the direction sought with a large enough effect in the repeat runs; an effect the other way counts as inactive or inconclusive; note: nearly all actives have a fitted effect of over 55% in size; note: potency is the fitted concentration of half-maximal effect; for activity change, negative = inhibition: % is set by controls: 0 for no effect and ±100 for the full control effect)", "how_it_was_run": "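P450-Glo luminescent screen: recombinant CYP2D6 enzyme–proluciferin substrate mix preincubated with compound 10 min at room temperature, then NADPH regeneration added for 1 h at room temperature. Detection reagent added for 20 min; luciferin light read as relative luminescence units.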"}}, "note": "“And” between values parts separate entries of the source, which are not always exact repeats. Equal entries are not always repeated. Inconclusive results are not listed. The source made the active and inactive calls. Unless noted, calls come from the whole dose curve."}
{"smiles": "Cc1cnc(Nc2ccc(F)cc2Cl)nc1-c1c[nH]c(C(=O)NC(CO)c2cccc(Cl)c2)c1", "note": "(stereo unspecified)", "values": [{"measurement": "Potency", "setting": "[1]", "result": "3.83 µM (active)"}, {"measurement": "Potency", "setting": "[2]", "result": "inactive"}, {"measurement": "Potency", "setting": "[3]", "result": "8.91 µM (active)"}, {"measurement": "Potency", "setting": "[4]", "result": "1.92 µM (active)"}]}
{"smiles": "Cc1ccccc1[C@@H](C(=O)NC1CCCCC1)N(C(=O)Cn1ccnc1C)c1cccc(F)c1", "values": [{"measurement": "Potency", "setting": "[5]", "result": "inactive"}]}
{"smiles": "CC(C)n1c(=O)cc(N[C@@H](C)c2ccccc2)[nH]c1=O", "values": [{"measurement": "Potency", "setting": "[1]", "result": "inactive"}, {"measurement": "Potency", "setting": "[2]", "result": "inactive"}, {"measurement": "activity change, negative = inhibition", "setting": "[3]", "result": -96.7, "unit": "%"}, {"measurement": "Potency", "setting": "[4]", "result": "inactive"}]}
{"smiles": "C[C@H]1[C@H](O)[C@@H](C)/C=C/C=C/CC/C=C/C=C/C=C/C=C/[C@H](O[C@@H]2O[C@H](C)[C@@H](O)[C@H](N)[C@@H]2O)C[C@@H]2O[C@](O)(C[C@@H](O)[C@H](O)CC[C@@H](O)C[C@@H](O)C[C@@H](O)CC(=O)O[C@H]1C)C[C@H](O)[C@H]2C(=O)O", "values": [{"measurement": "Potency", "setting": "[1]", "result": "9.61 µM (active)"}, {"measurement": "Potency", "setting": "[2]", "result": "inactive"}, {"measurement": "activity change, negative = inhibition", "setting": "[3]", "result": -39.7, "unit": "%"}, {"measurement": "Potency", "setting": "[6]", "result": "inactive"}, {"measurement": "Potency", "setting": "[7]", "result": "inactive"}, {"measurement": "Potency", "setting": "[8]", "result": "inactive"}, {"measurement": "Z-AUC", "setting": "[9]", "result": "1.03 (inactive)"}, {"measurement": "Z-AUC", "setting": "[9]; measured here: PEO1 parental Z-AUC", "result": 0.678}, {"measurement": "Z-AUC", "setting": "[9]; measured here: PEO4 Z-AUC", "result": 1.2}]}
{"smiles": "Nc1ccn([C@@H]2C(F)=C(CO)[C@@H](O)[C@H]2O)c(=O)n1", "values": [{"measurement": "Potency", "setting": "[1]", "result": "1.52 µM (active)"}, {"measurement": "Potency", "setting": "[2]", "result": "inactive"}, {"measurement": "activity change, negative = inhibition", "setting": "[3]", "result": -76.2, "unit": "%"}, {"measurement": "Potency", "setting": "[4]", "result": "3.04 µM (active)"}]}
{"smiles": "Cc1c[nH]c2ncnc(N3CCC(CN)(C(=O)Nc4cccc(OC(=O)N(C)C)c4)CC3)c12", "values": [{"measurement": "Potency", "setting": "[1]", "result": "inactive"}, {"measurement": "Potency", "setting": "[2]", "result": "inactive"}, {"measurement": "activity change, negative = inhibition", "setting": "[3]", "result": "-8.16% and -70.1%"}, {"measurement": "Potency", "setting": "[4]", "result": "inactive"}]}
{"smiles": "CN1CCC(c2c(O)cc(O)c3c(=O)cc(-c4ccccc4Cl)oc23)C1CO", "note": "(stereo unspecified)", "values": [{"measurement": "Potency", "setting": "[1]", "result": "3.04 µM (active)"}, {"measurement": "Potency", "setting": "[2]", "result": "inactive"}, {"measurement": "Potency", "setting": "[3]", "result": "2.82 µM (active)"}, {"measurement": "Potency", "setting": "[4]", "result": "2.41 µM (active)"}]}
{"smiles": "CCc1nc(C(N)=O)c(Nc2ccc(N3CCC(N4CCN(C)CC4)CC3)c(OC)c2)nc1NC1CCOCC1", "values": [{"measurement": "Potency", "setting": "[1]", "result": "3.41 µM (active)"}, {"measurement": "Potency", "setting": "[2]", "result": "inactive"}, {"measurement": "Potency", "setting": "[3]", "result": "10 µM (active)"}]}
{"smiles": "CC/C(=C(/c1ccc(O)cc1)c1ccc(OCCNC)cc1)c1ccccc1", "values": [{"measurement": "Potency", "setting": "[1]", "result": "17.1 µM (active)"}, {"measurement": "Potency", "setting": "[2]", "result": "inactive"}, {"measurement": "activity change, negative = inhibition", "setting": "[3]", "result": -36.5, "unit": "%"}, {"measurement": "Potency", "setting": "[4]", "result": "24.1 µM (active)"}]}
{"smiles": "CCN1CCN(C(c2ccc(Cl)cc2)c2ccc(Cl)cc2)CC1", "values": [{"measurement": "Potency", "setting": "[10]", "result": "0.952 µM (active)"}, {"measurement": "Potency", "setting": "[5]", "result": "inactive"}, {"measurement": "Potency", "setting": "[8]", "result": "inactive"}]}
{"smiles": "O=C(c1ccc(Nc2nc(C3CC3)cn3c(-c4cn[nH]c4)cnc23)c(F)c1)N1CCOCC1", "values": [{"measurement": "Potency", "setting": "[1]", "result": "3.41 µM (active)"}, {"measurement": "Potency", "setting": "[2]", "result": "inactive"}, {"measurement": "activity change, negative = inhibition", "setting": "[3]", "result": -58.9, "unit": "%"}, {"measurement": "Potency", "setting": "[4]", "result": "8.57 µM (active)"}]}
{"smiles": "CCCCNc1ncc(-c2ccc(CN3CCOCC3)cn2)c(NC2CCC(O)CC2)n1", "note": "(stereo unspecified)", "values": [{"measurement": "Potency", "setting": "[1]", "result": "1.05 µM (active)"}]}
{"smiles": "C=CCC1(CC(C)C)C(=O)NC(=O)NC1=O", "values": [{"measurement": "Potency", "setting": "[10]", "result": "inactive"}, {"measurement": "Potency", "setting": "[5]", "result": "inactive"}]}
{"smiles": "CCNCCS(=O)(=O)NC[C@@]1(c2ccccc2)SC(NC(=O)C(C)(C)C)=NN1C(=O)C(C)(C)C", "values": [{"measurement": "Potency", "setting": "[1]", "result": "0.0607 µM (active)"}, {"measurement": "Potency", "setting": "[2]", "result": "inactive"}, {"measurement": "activity change, negative = inhibition", "setting": "[3]", "result": -77.9, "unit": "%"}, {"measurement": "Potency", "setting": "[4]", "result": "0.0541 µM (active)"}]}
{"smiles": "COc1ncc(Nc2ncc(C(C)N3CCN(S(C)(=O)=O)CC3)cc2-c2nc(C)nc(N)n2)cc1F", "note": "(stereo unspecified)", "values": [{"measurement": "Potency", "setting": "[1]", "result": "1.52 µM (active)"}]}
{"smiles": "CS[C@H]1SC[C@@H]2C(=O)N(C)[C@H](C(C)C)C(=O)OC[C@H](NC(=O)c3cnc4ccccc4n3)C(=O)N[C@H](C)C(=O)N(C)[C@H]1C(=O)N(C)[C@H](C(C)C)C(=O)OC[C@H](NC(=O)c1cnc3ccccc3n1)C(=O)N[C@H](C)C(=O)N2C", "values": [{"measurement": "Potency", "setting": "[1]", "result": "0.0086 µM (active)"}, {"measurement": "Potency", "setting": "[2]", "result": "inactive"}, {"measurement": "activity change, negative = inhibition", "setting": "[3]", "result": -94.2, "unit": "%"}, {"measurement": "Potency", "setting": "[4]", "result": "0.0076 µM (active)"}]}
{"smiles": "CC(=O)N1CCN(CCOc2ccc(C3CCN(C4=Nn5c(nnc5C(F)(F)F)CC4)CC3)cc2)CC1", "values": [{"measurement": "Potency", "setting": "[1]", "result": "19.2 µM (active)"}, {"measurement": "Potency", "setting": "[2]", "result": "inactive"}, {"measurement": "activity change, negative = inhibition", "setting": "[3]", "result": -91.8, "unit": "%"}, {"measurement": "Potency", "setting": "[4]", "result": "19.2 µM (active)"}]}
{"smiles": "O=c1c(-c2ccc(O)cc2)coc2c([C@@H]3O[C@H](CO)[C@@H](O)[C@H](O)[C@H]3O)c(O)ccc12", "values": [{"measurement": "Potency", "setting": "[1]", "result": "inactive"}, {"measurement": "Potency", "setting": "[2]", "result": "inactive"}]}
{"smiles": "Nc1ncc(C(=O)NC2CN(C(=O)C3CC3)C2)c2ccc(-c3cccc(F)c3)nc12", "values": [{"measurement": "Potency", "setting": "[1]", "result": "2.71 µM (active)"}, {"measurement": "Potency", "setting": "[2]", "result": "inactive"}]}
{"smiles": "CCN=C1Nc2ccc(Cl)cc2C(C)(c2ccccc2)O1", "note": "(stereo unspecified)", "values": [{"measurement": "Potency", "setting": "[10]", "result": "10.7 µM (active)"}, {"measurement": "Potency", "setting": "[5]", "result": "9.52 µM (active)"}]}
